PBM binding z-score data for 40 sequences are collected here from the supplement of paper PMC6555819.

The test system of this assay is VDR:RXRa (NR concentration 270 nM, RXRa partner concentration 90 nM). The experiment in a line: PBM binding z-score (relative to random genomic background probes); higher = stronger binding; sequences stand for … in GC…GCGATTGACAGCGTAGAATGAAGG
The procedure:
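Protein-binding microarray (Agilent 4x180K custom design, double-stranded 60-nt probes: 5' GC cap, 34-nt variable region, 24-nt constant primer region; full probe sequence given). Purified or IVT nuclear receptor:RXRα heterodimers (3:1 NR:RXRα, mostly 270:90 nM) or homodimers were incubated for 1 h in PBS with 2% milk and no ligand, then detected with Alexa488 antibodies. Fluorescence from o1-orientation probes (~5 replicates averaged) was converted to z-scores against 500 random hg19 background probes. Variable regions are seed direct-repeat (DR0–DR5) sites, all their single-nucleotide variants and half-site ablations.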
Take GCGTGTAGATCAAGGTTAAGAAAGACTAAGCTAA: the PBM binding z-score is 0.0899.
The same measure for TCTTGTAGATCAAAGGTTAAGTAAGCCGAAGCCT: 2.04.
In the case of TCTTGTTGGTCAAAGGTCACACACTCGAAATGCG, the PBM binding z-score was 5.23.
The same measure for CTCGAAAGGCCGTGCTCAGGTGAGTATACCAAAC: -0.528; for CCTCCTGGGCCAAAGGTCATTGATTCCAATGCTC: 4.75; for GCTAGCAGGCCACTTGGGTCACTCAATGACGGGC: 0.83.
The same measure for CCTACTGGGCGATCAGGTCATTGATATCAACGTT: 1.67.
To TCGAGTAGGTTAGTCGGAGCATTCAGCCAACATA belongs -0.307; to CCAGACAGGTGAAAGGTAACTGAGTCTGGTACGC, 0.972.
Sequence GCTTACGGGTCAAAGGTTATAGGATGAATAGAAT returned a PBM binding z-score of 5.56.
To CGTCCAAGGTCAAGGTTAGTGAAAGAGACTCGAA belongs 3.93; to CGTCCAAGGTCAATGGTAGGTCAGTGAAAGCATT, 4.89.
In turn, TGTCAAAGTACAAAGGTAACGTAAGTATCCACAC yielded a PBM binding z-score of 0.725.
The same measure for ACTTTCGGGTCAACGAGGTTATAGCACGCGTATA: 7.85; for ATATGTAGGTTAAGGGTCGTTCAGGTTGGTTCGC: 3.88; for AATACAGGGTCACTAGGCCATAGTAGGTACGAAT: 4.25.
The same measure for ATCTCTAGGTAAAAGTTCAGTGGATCCCGAGGAT: 1.21.
To GCGACTGGGGCAAAGCAGGTTCCCATAAGGTTGG belongs -0.543.
In turn, CGTCGAAGGTCAAAGGTCAGTGAAGAGATGACGG displayed a PBM binding z-score of 6.4.
To CCAGACATGTGAAAGGTAACTCAGTCTGGTACGC belongs 0.207.
To ACTAGCTGGTCAGCTGAGGTCACACACAATTCGG belongs 4.56.
GCTGCTAGGTCAACTGATGGTCGGCTAAAGCTCG had a PBM binding z-score of 1.4.
Turning to TGTCAAAGTTCAAAGGTAAAGTAAGTATCCACAC, the PBM binding z-score worked out at 4.88.
On to ATACCAAGGTGATCGTGAGGTGGTTGATACTAAC, for which the PBM binding z-score is -0.0231.
TCTCGGAGGACACGAAGGTCAGAGTTTTCCAGAG gave a PBM binding z-score of 2.41.
As for TCTCGGAGGACACGAAGATCAGAGCTTTCCAGAG, the PBM binding z-score is -0.165.
To CTGACTGGGGCAGAAAGGTTACCATACCATCCGG belongs 1.36.
The same measure for CAATCTAGGTCAAGGTCAAAGTCGGTTTGTGCCA: 4.97.
The same measure for ATCTCTAGGTAACCAAGTTCAGCGAATGCCGAAC: 4.31; for GCTACAGGGTCAAGGCCAGAGTACGCGTATTGAT: 4.28; for ATAAGTAGGTTAAGGGTCATTCAGGTTGGTTCGC: 5.89.
For the sequence ATCGAAAGGTCGAAGATGAGTATACCCACCCGAA, the PBM binding z-score turned out to be 2.36.
ACTTACGGGGCAACGAGGTTATAGCACGCGTATA yielded a PBM binding z-score of 5.28.
In the case of CTCGAAAGGTCGTGCACAGGTGAGTATACCAAAC, the PBM binding z-score stood at 3.8.
To AGAATGAGGTTATACGTAGATCAGGGTAGAAAGT belongs 1.49; to TTACCAAGGTGAAGGTCGCTGATCCCTCTGTAGA, 0.493; to CAAACTAGGTCAAGAGCTCAAAGTCCGCTTCCCG, 1.29.
To AGAACAAGGGCACGCTGAGTTGATAGCAGAGTAG belongs 1.36; to ATCTCTAGATAACAAGTTCAGTGAAAGAGAGGAC, 1.45.
In turn, CGTCAAAGTTCAACTATGGTAACGTAAAGCACGC returned a PBM binding z-score of 4.35.
